In the library only some 2% were active in any assay of this set; here they are far more common.
MsrA inh: bovine MsrA enzyme inhibitors, primary screen, biochemical, absorbance, HTS; Methionine sulfoxide reductase A (Bos taurus); purified bovine MsrA, absorbance read-out; inhibition, % at 15.5 µM; 360,000 compounds, 0.75% hits; in the data active means inhibition above about 4.5%
MsrA act: bovine MsrA enzyme activators, primary screen, biochemical, absorbance, HTS; Methionine sulfoxide reductase A (Bos taurus); purified bovine MsrA, absorbance read-out; activation, % at 10.6 µM; 360,000 compounds, 0.3% hits; in the data active means activation above about 7.5%
PKA-R1A act: activators of PKA-R1A holoenzyme, primary screen, biochemical, fluorescence polarization, Cy5-IP20, bovine R1A, mouse PKAc; PKA-R1A dissociation; scaled: DMSO 0%, 113 µM cGMP 100%; AID 504707, 2011; 340,000 compounds, 0.083% hits; activation, % at 11.4 µM;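 active means percent activation above the mean of all tested compounds plus 3 SD, cut at about 19% in these data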;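 further: higher means more PKAc released from R1A so a rise in polarization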
PKA-R2B activ: activators of PKA-R2B holoenzyme, primary screen, biochemical, fluorescence polarization, Cy5-IP20, human | PKA-R2B holoenzyme dissociation; R2B truncated from residue 108, S112A mutant; 0% DMSO only, 100% 113 µM cGMP | AID 504700, 2011 | activation, % at 11.4 µM | cAMP-dependent protein kinase catalytic subunit beta (Homo sapiens) + cAMP-dependent … | 340,000 compounds, 0.079% hits;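 active means activation above a cutoff set at the mean over all compounds plus 3 SD, cut at about 18% in these data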;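 further: higher means more holoenzyme dissociation and a rise in polarization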
Target sequence (P31323 whole entry, looked up, other chains not shown, the tested form may be a part): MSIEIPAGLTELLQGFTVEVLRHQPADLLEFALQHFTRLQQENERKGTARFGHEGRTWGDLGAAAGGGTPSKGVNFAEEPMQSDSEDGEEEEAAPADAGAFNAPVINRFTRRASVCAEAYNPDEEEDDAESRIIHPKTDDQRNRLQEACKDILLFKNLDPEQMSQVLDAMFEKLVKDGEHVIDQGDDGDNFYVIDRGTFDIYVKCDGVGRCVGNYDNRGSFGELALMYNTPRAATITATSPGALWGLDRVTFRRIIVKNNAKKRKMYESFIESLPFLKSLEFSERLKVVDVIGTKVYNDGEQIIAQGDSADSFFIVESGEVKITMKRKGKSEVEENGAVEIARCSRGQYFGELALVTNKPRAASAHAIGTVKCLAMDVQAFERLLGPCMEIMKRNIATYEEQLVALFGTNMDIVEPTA
SUMO Mot1 rescue: yeast Mot1-301 growth rescue at high temperature, primary screen, SUMOylation pathway inhibitor project, S. cerevisiae, ATP luminescence, 38.5C; S. cerevisiae Mot1-301 growth rescue; percent above DMSO median, 100 means doubled; growth rescue, % at 18.8 µM; 320,000 compounds, 1% hits; AID 2716, 2010;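 active means every valid replicate shows activation above 250% relative to neutral control wells; inactive means the rest, any valid replicate at or below 250%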
MsrA activ conf: bovine MsrA activators, retest, confirmation, biochemical, absorbance, HTS | shares compounds with MsrA act | purified bovine MsrA, absorbance read-out | activation, % at 10.6 µM | 1,000 compounds, 12% hits | AID 602270, 2012; in the data active means activation above about 4%;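 further: enzyme coupled to thioredoxin and thioredoxin reductase with NADPH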
Hits are given with their value; . = inactive; / = no result given.

SMILES | MsrA inh | MsrA act | PKA-R1A act | PKA-R2B activ | SUMO Mot1 rescue | MsrA activ conf
COc1ccc(C2CC(=O)C(c3ccc(C(C)=O)cc3)=CN2Cc2ccccc2)cc1 (stereo not given) | . | / | / | / | / | /
NC(=S)NN=C1CSSC1 | / | 14.5 | . | . | / | 23.4
CC(=O)c1sc(Nc2nc3ccc(F)cc3s2)nc1C | . | 7.8 | . | . | . | .
COc1ccc(C(=O)c2[nH]c(N)c(C(=O)c3c[nH]c4ccccc34)c2-c2ccc(F)c(OC)c2)cc1 | . | / | / | / | / | /
C=CCC(CC)C(=O)NC(=O)N1CCCc2ccccc21 (stereo not given) | . | 11.6 | . | . | . | .
CC(C)CCN1CCC(CN2C(=O)C(=O)NC[C@@H]2CC(C)C)CC1 | . | 11.6 | / | / | / | .
CS(=O)(=O)c1ccc2nc(NC(=O)c3cc([N+](=O)[O-])cc([N+](=O)[O-])c3)sc2c1 | . | 11 | . | . | . | .
O=C1C(=O)c2cccnc2-c2ncccc21 | . | 95 | / | / | / | 76
CCCN(C(=O)C1CCCN(c2ncnc3c2nc2n3CCCCC2)C1)c1ccccc1C (stereo not given) | . | / | / | / | / | /
Cc1oc(CC(C)C)cc1C(=O)Nc1cccc2ccccc12 | . | 7.8 | . | . | . | .
Cc1nnc(NC(=O)c2sc3ccccc3c2Cl)s1 | . | . | . | . | . | /
NS(=O)(=O)c1ccc(NC(=O)NC2CC(=O)N(c3ccc4c(c3)OCCO4)C2)cc1 (stereo not given) | . | 11 | . | . | . | .
COc1cccc(CNC(=O)[C@H]2CCCN2C(=O)[C@H]2CCCN2C(=O)OC(C)(C)C)c1 | . | / | / | / | / | /
COc1ccccc1CNC(=O)CN(c1ccc(C)cc1)S(=O)(=O)c1c(C)noc1C | . | . | . | . | . | /
Cc1cc(C)c2c(n1)nn1c(N3CCN(c4ccccc4C)CC3)cc(C)nc21 | . | 7.7 | . | . | . | .
Cc1n[nH]c(=S)n1/N=C/c1ccc(-c2ccccc2[N+](=O)[O-])o1 | . | . | . | . | . | /
Cc1c(NC(=O)/C(C#N)=C/c2ccc(-c3cccc(Cl)c3)o2)c(=O)n(-c2ccccc2)n1C | . | . | . | . | . | /
O=C(COc1ccc2cc(Br)ccc2c1)N1CCOCC1 | . | 13 | . | . | . | .
COC(=O)[C@]12C[C@H](CC(=O)N3CCN(C(=O)c4ccco4)CC3)C(=O)N(Cc3ccc4c(c3)OCO4)C1=C[C@H](COCc1ccccc1)O[C@@H]2C | . | / | / | / | / | /
CC[C@H](C)[C@@H](C(=O)NCCCCCCCCCCC(=O)N1CCNCC1)n1cc(CCCCN=C(N)N)nn1 | . | 9.3 | . | . | . | .
CNC(=O)c1cc(C(=O)c2ccc(Cl)cc2)c[nH]1 | . | . | . | . | . | /
O=C(NC1(C(F)(F)F)N=C2SCCN2C1=O)C1CCCCC1 (stereo not given) | . | 7.8 | . | . | . | .
CCOC(=O)C(Oc1ccc2c(-c3ccccc3)cc(=O)oc2c1C)c1ccccc1 (stereo not given) | . | 8.0 | . | . | . | .
Cc1csc(SCC(=O)c2c(N)n(C)c(=O)n(C)c2=O)n1 | . | 9.7 | . | . | . | .
CC(C)CC1NC(=O)N(CC(=O)Nc2ccc3c(c2)OCCO3)C1=O (stereo not given) | . | 13 | . | . | . | .
O=C(O)c1cccc(COc2ccccc2Cl)c1 | . | . | . | . | . | /
COc1ccc(S(=O)(=O)N2CCC(C(=O)N3CCOCC3)CC2)cc1Cl | . | 8.0 | . | . | . | .
CCOc1ccccc1N(C(=O)c1snc(C(N)=O)c1N)C(C(=O)NC1CCCC1)c1cccs1 (stereo not given) | . | . | . | . | . | /
COc1ccc(CC(=O)Nc2sc3c(c2C(N)=O)CCCC3)cc1 | . | 8.4 | . | . | . | .
COC(=O)[C@]12C[C@H](CC(=O)NCCCN3CCCC3=O)C(=O)N(CCC3=CCCCC3)C1=C[C@H](COCc1ccccc1)O[C@@H]2C | . | / | / | / | / | /

High-throughput results from PubChem BioAssay.
